From PubChem BioAssay AID651956 (Broad Institute, 2012)
Entries with a potency or affinity are not part of this list. Inconclusive results are not listed. Calls of active or inactive are those of the source.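 The calls were made as follows: active = in every test run, a fitted half-maximal concentration for signal decrease at or below twice the highest tested concentration; inconclusive = runs disagree, flat 30 to 70% decrease, or poor fit; inactive = the rest.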

experiment: activation of miR-122 Renilla sensor silencing – cell-based, Huh7 psiCHECK-miR122, Renilla luciferase, cherry-picked, dose response (AID 651956); conditions: Huh7 psiCHECK-miR122 Renilla luciferase reporter, 48 h; series mostly up to 35 µM;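 also: Renilla luciferase from a miR-122 sensor reporter so lower signal means miR-122 activation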

| SMILES | outcome |
| --- | --- |
| COc1ccc(C(C#N)Nc2ccc(C)cc2)cc1 (centres undefined) | inactive |
| CC(=O)N1[C@H](CN(C)S(=O)(=O)c2ccccc2)[C@H](c2ccccc2)[C@@H]1CO | inactive |
| CCC(=O)N1[C@@H](CO)[C@H](c2ccccc2)[C@@H]1CN(C(C)C)S(C)(=O)=O | inactive |
| c1ccc(-c2nnc3n2CCCC3)cc1 | inactive |
| COCC(=O)Nc1ccc2c(c1)C(=O)N(C)[C@@H]1CC[C@H](CC(=O)NCc3ccccc3F)O[C@H]1CO2 | inactive |
| CCC(=O)NC[C@H]1[C@H](c2ccc(C3=CCCC3)cc2)[C@H](CO)N1C(C)=O | inactive |
| C[C@H]1CN([C@@H](C)CO)S(=O)(=O)c2ccc(C#Cc3ccccc3F)cc2O[C@@H]1CN(C)C(=O)c1ccc2c(c1)OCO2 | inactive |
| CCN(C[C@H]1N[C@@H](CO)[C@@H]1c1ccc(C2=CCCC2)cc1)C(=O)c1ccncc1 | inactive |
| CN(C(=O)c1ccccc1Cl)C1CCCCC1 | inactive |
| CN1C(=O)c2cc(NC(=O)c3cccc(C(F)(F)F)c3)ccc2OC[C@@H]2O[C@@H](CC(=O)NCCN3CCCC3)CC[C@@H]21 | inactive |
| Cc1nn(C)cc1NC(=O)C[C@H]1CC[C@H]2[C@H](COc3ccc(NC(=O)c4cccc(F)c4)cc3C(=O)N2C)O1 | inactive |
| COC(=O)C[C@H]1CC[C@@H]2[C@@H](COc3ccc(NC(=O)c4cscn4)cc3C(=O)N2C)O1 | inactive |
| O=C(NC[C@@H]1[C@@H](c2ccccc2)[C@H](CO)N1C(=O)C1CCC1)NC1CCCC1 | inactive |
| CCCNC(=O)C[C@H]1CC[C@@H]2[C@@H](COc3ccc(NC(=O)c4ccc5c(c4)OCO5)cc3C(=O)N2C)O1 | inactive |
| CN1C(=O)c2cc(NC(=O)Nc3ccccc3F)ccc2OC[C@@H]2O[C@H](CC(=O)O)CC[C@@H]21 | inactive |
| CC(=O)N1[C@H](CO)[C@H](c2ccccc2)[C@@H]1CN(C(=O)c1ccc(F)cc1)C(C)C | inactive |
| Cc1ccc(C(=O)n2nc(-c3ccccc3)nc2NCc2ccco2)cc1 | inactive |
| COCC(=O)N1[C@@H](CO)[C@@H]2c3ccccc3N(C(=O)C3CC3)C[C@@H]21 | inactive |
| C/C=C/c1ccc([C@H]2[C@@H](CO)N[C@@H]2CN(CC(C)C)C(=O)c2ccccn2)cc1 | inactive |
| C[C@H]1CN([C@@H](C)CO)S(=O)(=O)c2ccc(-c3ccccc3F)cc2O[C@@H]1CN(C)Cc1cccnc1 | inactive |

| SMILES | outcome |
| --- | --- |
| CNC(=O)C[C@H]1CC[C@@H]2[C@H](COc3ccc(NC(=O)C(C)C)cc3C(=O)N2C)O1 | inactive |
| CCOc1cc(-c2nccc3cc(OC)c(OC)cc23)cc(OCC)c1OCC | inactive |
| CCN(C[C@H]1[C@H](c2ccccc2)[C@H](CO)N1C(=O)COC)S(C)(=O)=O | inactive |
| CCCNC(=O)Nc1ccc2c(c1)C(=O)N(C)[C@@H]1CC[C@H](CC(=O)O)O[C@H]1CO2 | inactive |
| O=C(Nc1ccccc1)N1C[C@@H]2[C@H](c3ccccc31)[C@H](CO)N2Cc1cocn1 | inactive |
| CC(=O)Nc1ccc2c(c1)C(=O)N(C)[C@H]1CC[C@@H](CC(=O)NCc3ccc4c(c3)OCO4)O[C@@H]1CO2 | inactive |
| COc1ccc(CNC(=O)C[C@H]2CC[C@H]3[C@H](COc4ccc(NC(=O)C(C)C)cc4C(=O)N3C)O2)cc1 | inactive |
| N#Cc1c(N)nc2c(c1-c1cccs1)CCCC2 | inactive |
| Cc1cc(C)n(C(=O)Cn2nc(C)c(Br)c2C)n1 | inactive |
| C/C=C/c1ccc([C@@H]2[C@@H](CN(C(=O)COC)C(C)C)N(C(C)=O)[C@H]2CO)cc1 | inactive |
| COCCN(C[C@H]1[C@@H](c2ccccc2)[C@H](CO)N1C(=O)C1CCC1)C(C)=O | inactive |
| CO[C@H]1CN(C)C(=O)c2cc(NC(=O)C3CC3)ccc2OC[C@H](C)N(CCc2ccccc2)C[C@H]1C | inactive |
| COc1ccc(-c2c(C(C)=O)c(C)nc3sc4c(c23)NC(c2ccccc2)NC4=O)cc1 (centres undefined) | inactive |
| CN(C)C(=O)C[C@@H]1CC[C@@H]2[C@@H](COc3ccc(NC(=O)C4CC4)cc3C(=O)N2C)O1 | inactive |
| C/C=C/c1ccc([C@H]2[C@@H](CO)N(Cc3ccccn3)[C@H]2CNC(C)=O)cc1 | inactive |
| NC(=O)c1csc(-c2ccncc2)n1 | inactive |
| OC[C@H]1[C@@H](c2ccccc2)[C@@H](CNCC2CCC2)N1CC1CC1 | inactive |
| CCc1nc2sc(C)c(C)c2c(=O)n1CCO | inactive |
| O=C(c1ccco1)N1CCN(C2CC(=O)N(c3ccccc3)C2=O)CC1 (centres undefined) | inactive |
